Screening data as filed in PubChem.
RVFV N-RNA inh = inhibitors of RVFV nucleoprotein–RNA binding, primary screen, biochemical, fluorescence polarization. RVFV N-RNA binding; stronger effect = lower value. % bound, % (no concentration beside the values). 20,000 compounds, 0.1% hits; in the data active = % bound below about 75%
Of the large screens only hits and unclear results are named; the others gave an inactive call. This excerpt belongs to a sample that is enriched for hits.

O=c1[nH]c2c(s1)C=Nc1cc3ccccc3cc1N2	none
O=C(NCc1cccnc1)N(c1ccccc1)c1ccccc1	none
O=C(Nc1c(C(=O)Nc2ccc3c(c2)OCO3)oc2ccccc12)c1ccco1	none
CSc1nc2ccc(NC(=O)c3ccc4ncsc4c3)cc2s1	none
CCN(CC)Cc1c(O)ccc2c1O/C(=C\c1ccc(C(=O)OC)cc1)C2=O	none
CN(C)Cc1c(O)ccc2c1O/C(=C\c1ccccc1)C2=O	RVFV N-RNA inh 48
CCc1c(C)c2ccc(O)c(CN(C)C)c2oc1=O	none
O=C1/C(=C/c2ccccc2)Oc2c1ccc(O)c2CN1CCOCC1	RVFV N-RNA inh 53
CC1CCN(Cc2c(O)ccc3c2O/C(=C\c2ccccc2)C3=O)CC1	RVFV N-RNA inh 56
Cc1cnc2c(c1SCC(=O)NCc1ccc3c(c1)OCO3)c(=O)n(C)c(=O)n2C	none
COC(=O)c1ccccc1NC(=O)/C=C/c1ccc(C)o1	none
COc1ccc2cc(Br)ccc2c1CC(=O)NCc1ccco1	none
CC(C)(C)C(=O)CSc1nc2ccccc2n1S(=O)(=O)c1ccccc1	none
Cc1ccccc1NC(=O)N(C)C1CCN(C)CC1	none
O=C(CN1CCOCC1)N/N=C/c1ccccc1	none
COc1ccc2c(c1)O/C(=C\c1cccc(OC(=O)N3CCOCC3)c1)C2=O	none
CC(C)NC(=O)C(C)SCc1ccccc1 (centres undefined)	none
CC1CCN(CC(=O)NCc2ccccc2)CC1	none
O=C(/C=C/c1cccc(N2C(=O)C3C4C=CC(C4)C3C2=O)c1)NCc1ccco1 (centres undefined)	none
COc1ccnc(C(=O)O)c1	none
CC1CCN(Cc2c(F)cccc2F)CC1	none
CCOC(=O)COc1cc(=O)[nH]c2ccc(OC)cc12	none
